# Source: PubChem (several laboratories)
# A selection: hits, their analogues and other compounds. The true share with any hit is near 4.1%.
# ALR H2O2 inh: blocks human ALR sulfhydryl oxidase activity; purified ALR, DTT oxidation, H2O2 HRP-luminol luminescence; AID 485317; P55789; inhibition, % (concentration not given with the values); 290,000 tested, 3.8% active;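 active = mean replicate inhibition above about 79%, with every replicate also reaching it, limit read from the data; inconclusive = only one of the two criteria met; inactive = mean below limit and not every replicate reaching it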
# PfM18AAP inh: blocks P. falciparum M18 aspartyl aminopeptidase; AID 1822; inhibition, % at 7.35 µM; 290,000 tested, 1.2% active; recombinant PfM18AAP, H-Glu-NHMec fluorogenic cleavage;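 active = inhibition above the campaign mean inhibition over all tested compounds plus 3 SD, cut at about 28% in these data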;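 also: 0% = plate median of test compound wells and 100% = 2 mM ZnCl2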
# IDE cell inh: inhibitors of human insulin-degrading enzyme in cells. P14735. HEK cells, FAbetaB cleavage, fluorescence polarization. inhibition, % at 5.59 µM. 320,000 tested, 0.41% active;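 active = percent inhibition above the average of all tested compounds plus 3 SD, set per screening campaign, cut at about 16% in these data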;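 also: IDE supplied by intact live HEK cells; FP after avidin binding of uncleaved biotin substrate so inhibition keeps polarization high; 0% = DMSO wells and 100% = 60 µM reference IDE inhibitor Ii1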
# PolyA inhibitor: blocks polyadenylation in yeast reporter cells | S. cerevisiae SKY197-pL101 polyadenylation reporter, beta-gal luminescence; efflux-impaired pdr1/pdr3 knockout yeast; score 100 = 6 SD above DMSO | activity score, % at 12 µM | 300,000 tested, 0.02% active;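 active = lowest replicate activity score at least 50, where 100 means six control SD above control mean; inconclusive = lowest score under 50 but half or more replicates reach 50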;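 also: yeast exposed to compound for 9 h at 30 °C; higher score means more reporter readthrough which indicates perturbed polyadenylation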
# IDE act: boosts human insulin-degrading enzyme activity in HEK cells | P14735 | FAbeta-B cleavage, fluorescence polarization; 0% vehicle, 100% cell-free pure enzyme wells | activation, % at 5.96 µM | 340,000 tested, 0.073% active | AID 493087;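 active = activation above the mean of all tested compounds plus 3 SD, set per screening campaign, cut at about 17% in these data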
# CaV13 ICDI inh: Disruptors of the CACNA1D IQ motif to Ca2+-dependent inactivation inhibitor domain association, primary screening, Förster resonance energy transfer in intact living …; HEK cells, CFP/YFP FRET ICDI-IQ, plate reader, 10 min; percent FRET-ratio fall versus neutral wells; inhibition, % at 12.3 µM; 340,000 tested, 0.098% active; AID 743397;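 active = mean replicate inhibition of at least 30% and at least 1% of replicates passing that level; inconclusive = only one of the two criteria is met; inactive = neither criterion is met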;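 also: 0% = median of the neutral control wells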
# * hit, by the source's call; ? = inconclusive; . = no result given; + = active, no number.
SMILES,ALR H2O2 inh,PfM18AAP inh,IDE cell inh,PolyA inhibitor,IDE act,CaV13 ICDI inh
CN(C)c1ccc(/C=N/n2c(COc3ccccc3)n[nH]c2=S)cc1,.,22,8,-9,4,-4
CCOC(=O)c1ccc(NC(=O)CC2OCCN(CC)C2=O)cc1 (stereo unspecified),86*,-2,-2,-21,-1,-6
COc1cc(/C=N/NC(=O)c2cc3c(ccc4ccccc43)o2)cc(OC)c1O,-13,32*,5,8,-7,-2
CN(C)c1cccc(NC(=O)CCc2ccccc2)c1,98*,-10,-3,-15,3,-3
Cc1ccc(CC(=O)NCc2ccc3c(c2)OCO3)cc1,0,0,-1,6,0,-5
CCOC(=O)/C(=N\Nc1cc(Cl)ccc1Cl)N1CC(C)OC(C)C1 (stereo unspecified),-8,-2,-3,-1,1,0
CCc1c(O)nc(SCC(=O)Nc2ccc3c(c2)CCC3)[nH]c1=O,100*,0,3,18,12,-1
CCOC(=O)c1c(NC(=O)CC)sc2c1CCN(Cc1ccccc1)C2,-29,6,5,?,3,-3
COc1cc(/C=C2\SC(=O)NC2=O)ccc1Oc1ccc([N+](=O)[O-])cc1[N+](=O)[O-],98*,13,-4,-2,1,-2
COc1cccc(-c2noc(CCC(=O)NC3CCCC3)n2)c1,-4,-3,.,5,-1,.
COc1cccc(/C=N\NC(=O)c2ccc(C)nc2)c1,.,4,8,-5,-1,0
Cc1ccc(-n2cccc2/C=C2/C(=N)N3C(=NC2=O)SN=C3S(C)(=O)=O)cc1,98*,6,0,-1,0,-4
CCCCCCCCN1C(=O)[C@@H](CC(=O)NCc2ccccc2)C[C@@]2(C(=O)OC)C1=C[C@H](C1CCCC1)O[C@@H]2C,.,.,.,.,.,-5
O=c1cc(O)nc(SCc2ccccc2)[nH]1,98*,-6,-4,-13,1,-5
OCc1csc(=Nc2ccccc2)n1-c1ccccc1,99*,2,11,-2,-4,-4
Cc1ccc(Cn2ncc(Cl)c(Cl)c2=O)cc1,15,-7,4,1,-2,-15
COc1ccc(OC)c(S(=O)(=O)Nc2ccc(O)c3ccccc23)c1,38,8,4,16,-1,.
O=C(CSc1ncn[nH]1)NCCc1ccccc1,-1,9,3,-2,10,-5
O=C(CSc1ccccc1)N1CCCC(Nc2ccccc2)C1 (stereo unspecified),66,10,-2,-11,3,-3
N#C/C(=C\N1CCOCC1)C(N)=O,-10,-2,-1,-2,.,5
CCC1(C(=O)O)NC(c2cc(OC)ccc2O)C2C(=O)N(Cc3ccccc3)C(=O)C21 (stereo unspecified),87*,0,-2,1,1,2
CC1(C)NC(=O)N(CC(=O)OCC(=O)N2CCN(S(=O)(=O)c3ccccc3)CC2)C1=O,.,.,.,.,0,-6
CC(=O)c1[nH]c(C)c(C(=O)N2CCCC(Nc3cccc(F)c3)C2)c1C (stereo unspecified),75*,-7,12,-9,2,-2
COc1ccc(-n2nc(C(=O)NCC(=O)NCCCN3CC(C)CC(C)C3)c3ccccc3c2=O)cc1OC (stereo unspecified),-1,2,-1,1,4,-7
Oc1cc2c(cc1O)C1c3ccc(O)c(O)c3OCC1(O)C2 (stereo unspecified),100*,80*,7,.,-11,.
SMILES,ALR H2O2 inh,PfM18AAP inh,IDE cell inh,PolyA inhibitor,IDE act,CaV13 ICDI inh
Cc1ccc(NC(=O)C(C)OC(=O)/C=C/c2ccccc2)cc1 (stereo unspecified),-1,-6,9,?,0,-7
CC(=O)Nc1ccc(SCCN2CC[C@@H](C(C)(C)C)CCC2=O)cc1,99*,.,2,.,-3,-4
CCOC(=O)c1sc2nc(CC(=O)OC)nc(NCc3ccco3)c2c1C,.,6,.,9,7,.
NC(=N\N=Cc1ccccc1)/C(N)=N/N=Cc1ccccc1,.,.,.,.,.,-5
CCOc1ccccc1OCC(=O)Nc1ccc(S(=O)(=O)Nc2nc(C)cc(C)n2)cc1,95*,-1,0,5,5,-4
Cc1c(C(=O)N(C)C)c2ccc(Cl)cc2n1O,99*,10,3,-1,6,12
OCCC1CN(Cc2cccn2-c2ccccn2)CCN1C1CCCCC1 (stereo unspecified),0,4,2,-11,-6,-12
COc1cc(/C=C(\C#N)C(=O)N2CCCCC2)ccc1O,99*,6,4,-16,-2,8
O=C(CSc1ccc(-c2ccco2)nn1)c1ccccc1,98*,-19,-2,4,3,-3
C#CCOCCOCCOCCNc1nc(N2CCN(C(=O)CCCCCCCCCCNC(=O)[C@H]([C@@H](C)CC)n3cc(CCCCN=C(N)N)nn3)CC2)nc(N2CCN(C(=O)CCCCCCCCCCNC(=O)[C@H]([C@@H](C)CC)n3cc(CCCCN=C(N)N)nn3)CC2)n1,-23,.,-7,.,.,.
Nc1ccc(C(=O)Nc2cccc(N)c2)cc1,99*,1,.,-16,2,-4
CCSCc1nnc(SCC(=O)Nc2cccc(SC)c2)n1C,98*,-10,1,-7,-1,.
CC1(C)CC2(CC(C)(C(=O)CSc3nc4ccccc4s3)OC2=O)C(=O)O1 (stereo unspecified),91*,-7,-6,-18,3,-5
O=C1OC(c2ccccc2)/C(=C(/O)c2ccccc2)C1=O (stereo unspecified),92*,18,3,15,6,-5
NC1=NC2(CS1)CSC(N)=N2,.,.,.,.,.,-10
O=C(CSc1nnc(CNC(=O)c2c(F)cccc2F)o1)Nc1ccc2c(c1)OCO2,98*,7,2,1,1,-7
CCOC(=O)[C@]12CCC=C1N(Cc1ccco1)C(=O)[C@H](CC(=O)N1CCN(C(=O)C3CC3)CC1)C2,.,.,.,.,.,-10
COc1cccc(-c2nc(CS(=O)CC(=O)NC(C)CCc3ccccc3)c(C)o2)c1 (stereo unspecified),98*,-3,3,-3,5,-2
O=S(=O)(NCc1nnc2ccccn12)c1ccc(Cl)cc1,4,.,-1,.,-1,-6
COc1cccc(NC(=S)NNC(=O)C(C)n2nc(C)c([N+](=O)[O-])c2C)c1 (stereo unspecified),84*,17,-1,11,0,-3
O=C(CSc1nc(-c2ccc(F)cc2)cs1)N1CCc2ccccc21,-6,4,2,12,4,-8
Cc1ccc(NC(=O)C2CC(=O)N/C(=N/N=C/c3ccco3)S2)cc1 (stereo unspecified),-3,0,0,-1,4,-5
CCOC(=O)c1c(-c2ccccc2)csc1NC(=O)CCN1CCOCC1,3,1,-1,-82,4,-1
O=C1OC(c2ccccc2)=CC1=Cc1ccccc1O,.,.,.,.,.,-7
COc1ccc(CCN2C(=O)C3C4CC(C5C(C(=O)N/N=C\c6ccc(Cl)cc6)=NOC45)C3C2=O)cc1OC (stereo unspecified),.,-5,-1,2,2,-1
COC(=O)c1sccc1NC(=O)c1cc(C)on1,96*,3,6,8,7,-5
